# Shown are actives, neighbours in structure and some others; about 5.7% of the full set was active somewhere.
# L3MBTL1 inh: blocks human L3MBTL1; AlphaScreen L3MBTL1–H3K9me1 peptide binding; AID 485360; Potency, µM (top dose mostly 57.1 µM), for the others: at the highest dose activity, negative = inhibition, most hits filed as inhibitors; hit rate 0.66% among 230,000; Q9Y468; also: potency is read from the fitted curve at half-maximal effect; % is scaled to controls: 0 for no effect and ±100 for the full control effect; nearly all actives have a fitted effect of over 60% in size
#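 L3MBTL1 (50 nM) pre-complexed 30 min with biotinylated H3(1-15)K9me1 peptide (75 nM), then compounds added for 30 min at room temperature; AlphaScreen streptavidin donor/nickel chelate acceptor beads (10 ug/mL final) read after 30 min dark incubation.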
# JMJD2A Tudor: inhibitors of human JMJD2A Tudor domain; AlphaScreen JMJD2A-Tudor / H3K4me3 peptide binding; Potency, µM (highest dose often 114 µM), without a hit: at the highest dose activity change, negative = inhibition, actives largely listed as inhibitors; hit rate 4.4% among 390,000; also: potency is read from the fitted curve at half-maximal effect; % is scaled to controls: 0 for no effect and ±100 for the full control effect; nearly all actives have a fitted effect of over 50% in size
# JMJD2E inh: blocks human JMJD2E demethylase activity | hit rate 1.6% among 230,000 | Potency, µM (doses to about 57.1 µM), for inactives: at the highest dose activity change, negative = inhibition, hits mostly inhibitors | B2RXH2 | JMJD2E catalytic domain, FDH-coupled NADH fluorescence (FDH is formaldehyde dehydrogenase); active = well fitted inhibition curve with a large enough effect, not every such curve was filed as active; inconclusive = small, poorly fitted or top-dose-only effect, or another doubt; inactive = no such curve, though single readings can be large or run the other way;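 also: potency is read from the fitted curve at half-maximal effect; 0% = wells with enzyme and -100% = buffer wells without enzyme; nearly all actives have a fitted effect of over 50% in size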
# PI5P4Ka inh: inhibitors of human PI5P4K alpha. P48426. PI5P4Kalpha enzyme, ADP-Glo luminescence, 60 min; stronger effect = lower value. max response, %. hit rate 1.2% among 330,000. AID 652105; active = max response of -50% or lower; inconclusive = between -30% and -50%; inactive = -30% or higher; also: value at the top dose of about 77 µM; % is scaled to controls: 0 for no effect and ±100 for the full control effect
#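 PI5P4Kalpha ADP-Glo assay; 5 microM ATP final; 60 min RT reaction; HEPES pH 7.4/EGTA/CHAPS, 5% DMSO; controls lacking substrate or enzyme; luminescent end-point.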
# BAZ2B block: blocks human BAZ2B | AID 504333 | hit rate 4.4% among 360,000 | Potency, µM (highest dose often 114 µM), without a hit: top-dose activity change, negative = inhibition, most hits filed as inhibitors | AlphaScreen BAZ2B-H3K14Ac peptide displacement | Q9UIF8; also: potency is read from the fitted curve at half-maximal effect; % is scaled to controls: 0 for no effect and ±100 for the full control effect; nearly all actives have a fitted effect of over 60% in size
# Target sequence (Q9UIF8 whole entry, looked up): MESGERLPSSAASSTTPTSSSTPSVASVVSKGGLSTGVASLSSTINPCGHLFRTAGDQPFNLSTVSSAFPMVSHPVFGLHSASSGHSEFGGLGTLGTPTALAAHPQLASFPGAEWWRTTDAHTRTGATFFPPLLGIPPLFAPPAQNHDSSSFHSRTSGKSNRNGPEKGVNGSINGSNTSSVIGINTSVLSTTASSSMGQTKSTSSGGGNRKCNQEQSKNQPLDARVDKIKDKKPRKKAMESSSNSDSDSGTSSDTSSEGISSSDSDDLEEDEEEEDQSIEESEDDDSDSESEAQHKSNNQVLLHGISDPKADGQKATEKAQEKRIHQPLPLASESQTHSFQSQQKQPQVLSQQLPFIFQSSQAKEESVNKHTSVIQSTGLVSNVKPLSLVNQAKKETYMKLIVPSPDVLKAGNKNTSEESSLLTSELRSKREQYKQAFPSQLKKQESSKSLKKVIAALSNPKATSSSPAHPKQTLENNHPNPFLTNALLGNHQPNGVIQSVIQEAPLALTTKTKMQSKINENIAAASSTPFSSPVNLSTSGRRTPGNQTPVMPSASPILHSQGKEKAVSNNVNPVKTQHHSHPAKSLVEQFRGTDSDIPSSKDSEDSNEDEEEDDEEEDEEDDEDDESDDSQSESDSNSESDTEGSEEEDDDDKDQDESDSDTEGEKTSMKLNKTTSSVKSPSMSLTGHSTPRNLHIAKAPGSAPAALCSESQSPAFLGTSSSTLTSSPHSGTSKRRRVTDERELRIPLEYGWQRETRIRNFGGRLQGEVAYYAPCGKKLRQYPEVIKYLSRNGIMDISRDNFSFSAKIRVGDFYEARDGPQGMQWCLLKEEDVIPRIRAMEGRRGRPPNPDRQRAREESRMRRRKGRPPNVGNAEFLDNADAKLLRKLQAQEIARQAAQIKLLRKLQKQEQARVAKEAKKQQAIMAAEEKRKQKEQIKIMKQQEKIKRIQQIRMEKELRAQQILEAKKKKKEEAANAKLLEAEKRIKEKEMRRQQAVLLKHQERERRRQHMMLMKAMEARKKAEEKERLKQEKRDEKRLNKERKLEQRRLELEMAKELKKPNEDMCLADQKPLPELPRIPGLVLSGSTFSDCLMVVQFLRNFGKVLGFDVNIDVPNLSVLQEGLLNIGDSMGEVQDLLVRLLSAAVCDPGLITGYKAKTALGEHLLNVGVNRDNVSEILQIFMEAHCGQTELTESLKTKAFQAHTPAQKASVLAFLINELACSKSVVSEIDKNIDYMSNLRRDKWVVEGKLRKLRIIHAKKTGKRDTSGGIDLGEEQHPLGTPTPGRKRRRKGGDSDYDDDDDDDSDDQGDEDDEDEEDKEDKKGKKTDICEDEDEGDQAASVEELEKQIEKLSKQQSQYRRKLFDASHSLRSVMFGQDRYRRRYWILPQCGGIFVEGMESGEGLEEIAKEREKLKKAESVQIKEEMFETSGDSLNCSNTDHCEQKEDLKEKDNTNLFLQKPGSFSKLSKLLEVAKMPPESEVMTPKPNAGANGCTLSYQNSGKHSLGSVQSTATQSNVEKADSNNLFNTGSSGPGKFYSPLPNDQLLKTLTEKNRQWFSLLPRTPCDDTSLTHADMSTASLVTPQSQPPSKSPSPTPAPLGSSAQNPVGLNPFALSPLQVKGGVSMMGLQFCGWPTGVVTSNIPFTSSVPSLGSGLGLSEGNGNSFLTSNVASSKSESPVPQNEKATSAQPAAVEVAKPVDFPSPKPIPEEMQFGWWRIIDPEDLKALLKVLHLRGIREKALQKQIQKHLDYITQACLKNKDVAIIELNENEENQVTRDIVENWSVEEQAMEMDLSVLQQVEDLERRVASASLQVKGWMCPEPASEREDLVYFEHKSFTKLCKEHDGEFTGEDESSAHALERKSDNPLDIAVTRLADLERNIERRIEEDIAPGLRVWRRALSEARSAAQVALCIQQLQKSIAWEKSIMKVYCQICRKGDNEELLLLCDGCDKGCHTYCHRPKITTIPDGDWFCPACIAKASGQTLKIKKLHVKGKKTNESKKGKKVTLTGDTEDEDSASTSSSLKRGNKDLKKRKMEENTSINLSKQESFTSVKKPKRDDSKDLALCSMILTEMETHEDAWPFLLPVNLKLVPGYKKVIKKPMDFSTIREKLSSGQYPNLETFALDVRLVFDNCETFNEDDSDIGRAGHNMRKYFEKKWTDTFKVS
#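 BAZ2B (50 nM) with biotin-H3(5-23)K14Ac peptide (50 nM) in PBS pH 7.4, 0.01% Tween-20, preformed 30 min, then compound 30 min at room temperature; top concentration 110uM. AlphaScreen streptavidin donor/nickel chelate acceptor beads (10 ug/mL final), 20 min dark, signal read.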
# HP1b binding inh: blocks HP1-beta chromodomain binding to methylated histone tails; AlphaScreen HP1-beta / biotin-H3K9me3 peptide binding; hit rate 0.56% among 390,000; AID 540317; Potency, µM (titrated, usually from 114 µM), for the others: at the highest dose activity change, negative = inhibition, usual class: inhibitors; also: potency is read from the fitted curve at half-maximal effect; nearly all actives have a fitted effect of over 70% in size
#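 HP1-beta protein (50 nM final) preincubated 30 min at room temperature with biotinylated H3(1-18)K9me3 peptide (50 nM) in PBS pH 7.4, 0.01% Tween-20, then compound added for 30 min. AlphaScreen streptavidin donor/nickel chelate acceptor beads (10 ug/mL final), 30 min dark, luminescence read.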
# * marks the source's active call; other numbers are inactive results; ? = inconclusive; . = no result given; [ ] = remark or other dose. Unless noted, calls follow the shape of the dose curve; as a rule, active = well fitted inhibition curve with a large enough effect; inconclusive = small, poorly fitted or top-dose-only effect; inactive = no such curve, though single readings can be large or run the other way.
SMILES,L3MBTL1 inh,JMJD2A Tudor,JMJD2E inh,PI5P4Ka inh,BAZ2B block,HP1b binding inh
COC(=O)c1nc(Nc2cc(F)cc(F)c2)nc(NC2CCCC2)n1,.,-14%,.,.,.,.
Cc1nc(Nc2ccc(Cl)c(Cl)c2)sc1C(=O)Nc1ccccc1,-1%,22µM*,?,-9,-32%,-13%
CCOC(=O)[C@@H]1[C@H]2COc3cc(OC)ccc3[C@H]2N2C(=O)N(c3cccc(F)c3)C(=O)[C@@]12C,-6%,-31%,.,9,.,30%
Fc1ccc(F)c(CN2CCN(c3ncccn3)CC2)c1,10%,-21%,7%,.,-35%,15%
CCOc1cccc(C2C(C(=O)c3ccc(C)o3)=C(O)C(=O)N2c2nnc(C)s2)c1 (configuration not stated),.,1.1µM*,.,-23,.,?
CC1=CC(=O)c2ccccc2C1=O,-18%,10%,-29%,0,?,33%
COc1ccc(NC(=O)Cn2c(=O)n(-c3cccc(C)c3)c(=O)c3c2c2cc(C)ccc2n3C)cc1OC,.,1%,.,.,-3%,37%
NS(=O)(=O)c1ccc(NC(=O)CN2CCN(c3ccc(F)cc3)CC2)cc1,.,-12%,.,.,-10%,14%
COc1cccc(-n2cc(C(=O)NCc3ccccc3OC)c3ccccc3c2=O)c1,.,-15%,.,.,-3%,38%
CCN(CC)CCN(Cc1cc2cc(C)ccc2[nH]c1=O)C(=S)Nc1ccccc1,-1%,-33%,-6%,-4,?,27%
COc1ccc(-c2nnc(NC(=O)c3ccc(S(=O)(=O)N4COCC4(C)C)cc3)o2)cc1,14%,3%[11.4 µM],?,-23,56µM*,-13%
COc1ccccc1CNC(=O)CCC1N=C2c3ccccc3N=C(SCC(=O)NCCc3ccc(OC)c(OC)c3)N2C1=O (configuration not stated),.,-16%,.,.,-36%,6%
Cc1nc2c(O)cccc2cc1CO,-8%,4.5µM*,3%,2,-37%,6%
Cn1cccc1Cc1nnc(SCC(=O)Nc2nccs2)n1CCc1ccccc1,-15%,?,3%,-7,?,18%
CCOC(=O)CSC1=NC(=O)/C(=C/c2ccc(OC)cc2)S1,2%,-21%,6%,-51*,-7%,16%
COc1ccc(C2C(C(=O)c3ccco3)=C(O)C(=O)N2CCCn2ccnc2)c(OC)c1 (configuration not stated),.,28µM*,.,4,56µM*,13%
COc1cccc(CNc2ccc3[nH]c(=O)[nH]c3c2)c1OCc1ccccc1F,?,45µM*,.,2,28µM*,32µM*
Fc1ccccc1-c1cc2ncccc2cn1,8%,?,.,0,56µM*,46%
CCCCN(CCCNC(=S)NCCCc1cnc[nH]1)c1ccc(Br)cn1,.,50µM*,.,.,.,.
COc1ccc(-c2noc(N(c3cccc(Cl)c3)c3nc(-c4ccc(OC)c(OC)c4)no3)n2)cc1OC,.,-1%,.,.,-11%,55%
Cc1cccc(S(=O)(=O)Nc2cccc(-c3ccc(N4CCCCC4)nn3)c2)c1,.,-15%,.,.,-7%,13%[57 µM]
O=C(Cc1ccc(Cl)cc1)Oc1cccc2cccnc12,?,25µM*,6%,2,10µM*,21%
CCn1c(=S)[nH]c2ccccc21,.,79µM*,-5%,3,-22%,1%
N#Cc1c(-c2ccccc2)cc(-c2ccccc2)nc1SCC(O)CS(=O)(=O)Cc1ccccc1 (configuration not stated),.,-25%,.,.,-14%,-17%
COc1ccc(CCNC(=O)c2ccc3c(c2)N(Cc2ccc(Cl)cc2)C(=O)c2ccccc2S3)cc1OC,.,-23%,.,.,-24%,-4%
SMILES,L3MBTL1 inh,JMJD2A Tudor,JMJD2E inh,PI5P4Ka inh,BAZ2B block,HP1b binding inh
c1cc2c(cc1Cn1cnnn1)OCO2,43%,-20%,?,-6,9%,21%
COc1ccc(-c2nc(S(=O)(=O)c3ccc(Cl)cc3)c(N3CCCCCC3)o2)cc1,.,56µM*,.,.,-33%,-20%
Cc1cc(C)c(OCC(O)CN2CCN(c3ccccn3)CC2)c(C)c1 (configuration not stated),-13%,1%,6%,-2,56µM*,29%
COc1ccc(-c2noc(-c3cc(C(C)C)[nH]n3)n2)cc1,.,-19%,.,.,0%,10%
Cc1cc2ncn(/N=C/c3ccc([N+](=O)[O-])s3)c2cc1C,-4%,-19%,?,13,?,3%
Cc1ccc(CNC(=O)CCCN2C(=O)c3cccnc3Oc3ccc(Cl)cc32)cc1,.,-15%,.,.,-4%,28%
CCN(CC)C(=O)C1CCCN(Cc2cccc(Oc3ccccc3)c2)C1 (configuration not stated),4%,22µM*,?,0,-37%,0%
CCOCCCNC1=C(Cl)C(=O)c2ccccc2C1=O,?,13µM*,?,-93*,40µM*,18µM*
COc1ccc(C(C)C)cc1S(=O)(=O)NCc1ccccn1,0%,2.2µM*,0%,.,-4%,10%
COc1ccc(C2=Nn3c(nnc3-c3ccccc3OC)SC2)cc1OC,1%,-10%,0%,-2,-4%,10%
CC(C)CC(=O)N1CCC(N(CCc2ccccc2)Cc2ccccc2)CC1,2%,28µM*,.,2,50µM*,?
C=CCc1ccccc1OCCSc1nc(-c2cccs2)nc2cc(=O)[nH]n12,.,-16%,.,.,-13%,16%
O=C1C(Cl)=C(NCCCO)C(=O)c2ccccc21,.,-30%,-3%,-4,?,?
OC(CNCCc1ccc(Cl)cc1)COCc1ccco1 (configuration not stated),-2%,7.1µM*,?,-3,?,?
C=C1C=CS(=O)(=O)N(Cc2ccccc2)C1,.,-15%,.,.,.,45%
COc1cccc(CN2CCN(Cc3cccc(Oc4ccccc4)c3)CC2)c1OC,.,7.1µM*,.,3,18µM*,?
COc1ccc(N2C(=O)C(=O)/C(=C(/O)c3ccc(C)cc3)C2c2cccnc2)cc1 (configuration not stated),7%,?,3%,-8,56µM*,0%
CC1CN(C(=O)CCS(=O)(=O)c2ccccc2)CC(C)O1 (configuration not stated),.,-7%,.,-1,11%,12%
C/C(=N\Nc1nc(C)cc(=O)[nH]1)C1CC1,12%,18µM*,-12%,0,16%,41%
Cc1cc(NS(=O)(=O)c2ccc(NC(=S)NC(=O)c3cccnc3)cc2)no1,7%,32µM*,7%,-7,?,7%
CCc1ccc(CN2CCCC(C(=O)N3CCCCC3)C2)cc1 (configuration not stated),3%,45µM*,.,0,79µM*,-32%
CCn1c(COC(=O)CNC(=O)c2ccccc2)nc2cc(S(=O)(=O)N(C)C)ccc21,-3%,-8%,.,-3,5%,31%

# Assay outcomes as filed in PubChem.
